Experimental data reported in PubChem BioAssay (NCI).
The panel holds about 79,000 compounds, 15% with a hit somewhere; the sample as a whole holds those more often. Activity calls are given as the source filed them. Cut-off read from the data, not from the text of the source: active = growth inhibition above about 70%; inactive = the rest.

Assays:
[1] = NCI Yeast Anticancer Drug Screen. Data for the rad50 strain (AID 155);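 note: 0% = growth of vehicle-only cultures of the same strain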; conditions: S. cerevisiae rad50 strain growth inhibition; at 50.0 µM; active compounds read high
Outline: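 Compounds were tested on a yeast strain with an engineered DNA damage repair alteration; the reported value is growth inhibition normalised to vehicle treatment.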

[2] = NCI Yeast Anticancer Drug Screen. Data for the mec2-1 strain (AID 157); conditions: S. cerevisiae mec2-1 strain, at 50.0 µM, active compounds read high
Outline: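 Strain: mec2-1 (DNA repair/cell cycle alteration). Compound exposure, then growth measured; inhibition expressed relative to vehicle.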

[3] = NCI Yeast Anticancer Drug Screen. Data for the sgs1 mgt1 strain (AID 161);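 note: 0% = growth of cultures given vehicle only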; conditions: S. cerevisiae sgs1 mgt1 strain, at 50.0 µM, active compounds read high
Outline: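 Inhibition of yeast growth, normalised to vehicle-treated controls, is reported for a strain bearing genetic alterations in DNA damage repair.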

[4] = NCI Yeast Anticancer Drug Screen. Data for the cln2 rad14 strain (AID 165);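 note: 0% = growth equal to vehicle treated cultures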; conditions: S. cerevisiae cln2 rad14 strain, at 50.0 µM, active compounds read high
Outline: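 Compounds are applied to the cln2 rad14 yeast strain, and growth is then compared with that of vehicle-treated cultures to give inhibition.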

[5] = NCI Yeast Anticancer Drug Screen. Data for the bub3 strain (AID 167); conditions: S. cerevisiae bub3 mutant strain, at 50.0 µM, active compounds read high
Outline: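 Growth of a checkpoint-deficient yeast mutant is measured after compound exposure. Values represent inhibition relative to vehicle.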

[6] = NCI Yeast Anticancer Drug Screen. Data for the mlh1 rad18 strain (AID 175); conditions: S. cerevisiae mlh1 rad18 strain growth inhibition; at 50.0 µM; active compounds read high
Outline: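 Read-out is yeast growth inhibition, calculated against vehicle-only controls. The compound was applied to a strain engineered with DNA damage repair alterations.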

Measured: growth inhibition

C(=C/c1nnc2ncccn12)/c1ccccc1
inactive: [1] -13.8% | [2] -4.85% | [3] -1.5% | [4] -15.7% | [5] 0.05% | [6] -5.4%

Fc1c(F)c(F)c(CSc2nc3ccccc3[nH]2)c(F)c1F
inactive: [1] -42% | [2] -20.1% | [3] -26.7% | [4] -7.35% | [5] 0.35% | [6] -16.7%

CC1(C)CCC(C)(C)c2cc(C(=O)O)ccc21
inactive: [1] 7.55% | [2] 5.3% | [3] 1.55% | [4] 5.4% | [5] 14.4% | [6] 5.05%

CCCC1=NC(C(F)(F)F)(C(F)(F)F)N=C(N2CCOCC2)O1
inactive: [1] 0.95% | [2] 7.25% | [3] -2.3% | [4] 4.55% | [5] 27.1% | [6] 1.45%

C/C(=N\NC(=S)Nc1ccc(C(=O)O)cc1)c1nccc2ccccc12
inactive: [1] 3.2% | [2] 1.1% | [3] 4.2% | [4] 28.9% | [5] 9.75% | [6] 7.25%

Cc1cc(NS(=O)(=O)c2ccc(N=[N+]([O-])c3ccc(S(=O)(=O)Nc4cc(C)on4)cc3)cc2)no1
inactive: [1] 10.8% | [2] -30.1% | [3] -6% | [4] 4.7% | [5] -13.2% | [6] -19.6%

CC(C)CCN(C=O)c1ccccc1
inactive: [1] 1.7% | [2] 0.7% | [3] 8.05% | [4] 5.5% | [5] -9.5% | [6] 2.15%

Cc1cc(S(=O)(=O)Nc2n[nH]c(Nc3ccc(Cl)cc3)n2)c(S)cc1Cl
inactive: [1] -8.1% | [2] -14.9% | [3] 6.7% | [4] 7.05% | [5] 0.35% | [6] 17.4%

Brc1ccc(C2CC(c3cccc4ccccc34)=Nc3ccccc3S2)cc1 (stereo unspecified)
inactive: [1] -14.1% | [2] -2.45% | [3] -10.9% | [4] -29.2% | [5] 8.7% | [6] 18.1%

COc1cc(C)nc2ccc(Cc3ccc4nc(C)cc(OC)c4c3)cc12
inactive: [1] 6.75% | [2] 6.8% | [3] -3% | [4] -14.2% | [5] 7.4% | [6] 25.6%

C(=Nc1ccc(SSc2ccc(N=Cc3ccc4c(c3)OCO4)cc2)cc1)c1ccc2c(c1)OCO2
inactive: [1] 18.8% | [2] 0.05% | [3] -0.95% | [4] -8.55% | [5] 8.75% | [6] 17.2%

CCOC(=O)/C=C/c1ccc(F)cc1
inactive: [1] 27.6% | [2] 2% | [3] 18.1% | [4] 11.2% | [5] 20.8% | [6] 10.9%

O=C(O)C(NCCNC(C(=O)O)c1ccccc1)c1ccccc1 (stereo unspecified)
inactive: [1] 24.2% | [2] 6.7% | [3] 19% | [4] 38.6% | [5] 15.2% | [6] 3.4%

CCC(C)C(N)C1=NC(C(=O)NC(CC(C)C)C(=O)NC(CCC(=O)O)C(=O)NC(C(=O)NC2CCCCNC(=O)C(CC(N)=O)NC(=O)C(CC(=O)O)NC(=O)C(Cc3cnc[nH]3)NC(=O)C(Cc3ccccc3)NC(=O)C(C(C)CC)NC(=O)C(CCCN)NC2=O)C(C)CC)CS1 (stereo unspecified)
inactive: [1] 12.9% | [2] -24.9% | [3] 0.2% | [4] 25.6% | [5] -15.2% | [6] -7.3%

CNC(=O)c1cccc([N+](=O)[O-])c1
inactive: [1] 32.1% | [2] 19.8% | [3] 21.7% | [4] -31.2% | [5] 7.25% | [6] 30.2%

CCCCCCCCCCCCOP(=O)(CC(=O)NCc1cc(C(C)(C)C)c(O)c(C(C)(C)C)c1)OCCCCCCCCCCCC
inactive: [1] -1.55% | [2] 3.3% | [3] 21.9% | [4] -7.3% | [5] -2.9% | [6] -9.9%

COc1cccc(-c2nc(-c3cnccn3)n(Cc3ccccc3)n2)c1
inactive: [1] -49.1% | [2] -60.7% | [3] -59.8% | [4] -22% | [5] -46.5% | [6] -38.8%

O=C1Nc2ccc3c4c(ccc1c24)CC3
inactive: [1] 10.3% | [2] -0.8% | [3] -0.3% | [4] -6.1% | [5] 10.7% | [6] 16.8%

C#CCn1cc(F)c(=O)n(CC#C)c1=O
inactive: [1] -50.2% | [2] -30.8% | [3] -4.55% | [4] -33.9% | [5] -0.05% | [6] -2.05%

CC1CCCC(C)C1O (stereo unspecified)
inactive: [1] -19.7% | [2] -28.1% | [3] -13.9% | [4] 12.3% | [5] -4.6% | [6] -14.1%

Oc1cc2oc3cc(O)c(O)cc3c2cc1O
inactive: [1] 7% | [2] 10.4% | [3] 9.85% | [4] 35.4% | [5] 6.1% | [6] 23.9%

Cc1cnccc1P(=O)(O)O
inactive: [1] 13.7% | [2] -4.8% | [3] 6.7% | [4] -21.7% | [5] -3.55% | [6] 5.65%

O=P(CCC(CC(F)(F)C(F)(F)C(F)(F)C(F)(F)C(F)(F)C(F)(F)C(F)(F)F)P(=O)(N1CC1)N1CC1)(N1CC1)N1CC1 (stereo unspecified)
inactive: [1] 5.1% | [2] 3.5% | [3] -1.6% | [4] -5.1% | [5] -0.35% | [6] 2.35%

CC1C(=O)OC(C)(C)C1(C)C (stereo unspecified)
inactive: [1] 22.4% | [2] -16.3% | [3] 4.75% | [4] -41.6% | [5] 0.2% | [6] -10.4%

CCOC(=O)CCC1(CCC(=O)OCC)c2ccccc2-c2ccccc21
inactive: [1] 3.65% | [2] 9% | [3] -1.85% | [4] -7.15% | [5] -3.75% | [6] 13%

CC(C)=CCC(OC(=O)C=C(C)C)c1cc(O)c2c(O)ccc(O)c2c1O.[Mn] (stereo unspecified)
active: [6] 87.3%
inactive: [1] 36.1% | [2] 47.2% | [3] 25.4% | [4] 54.1% | [5] 46%

O=C1CCCC/C(=C/c2ccccc2)N1
inactive: [1] 4.45% | [2] -7.2% | [3] -6.7% | [4] 12.8% | [5] -21.8% | [6] 7.85%

c1ccc2c(c1)c1ccccc1c1c3ccccc3c3ccccc3c21
inactive: [1] -10.9% | [2] -14.6% | [3] -1.05% | [4] -18.6% | [5] 0.65% | [6] -20.1%

COC(=O)C(=O)C(C(=O)C(=O)Nc1ccccc1C(N)=O)c1nc2ccc(C(=O)c3ccccc3)cc2[nH]c1=O (stereo unspecified)
inactive: [1] -3.9% | [2] 20% | [3] -7.4% | [4] -17.1% | [5] -6.1% | [6] 9.5%

C/C=C/Cc1ccccc1O
inactive: [1] 7.1% | [2] -3.4% | [3] -5.05% | [4] -6.4% | [5] -9.2% | [6] -1.1%

C/C(=N\S(=O)(=O)c1ccc([N+](=O)[O-])cc1)OCC(C)C
inactive: [1] 11.2% | [2] -8.4% | [3] 14.7% | [4] -47.9% | [5] 10.7% | [6] 2.25%

O=C1CC2C1C1C=CC2n2c(=O)n(-c3ccccc3)c(=O)n21 (stereo unspecified)
inactive: [1] -11.6% | [2] 9.05% | [3] 13.5% | [4] 6% | [5] 2.2% | [6] 15.4%

c1ccc2c(c1)Cc1c(-c3ccncc3)n[nH]c1-2
inactive: [1] 48.8% | [2] 33% | [3] 41.6% | [4] 10.3% | [5] 19.3% | [6] 60.1%

CCOC(=O)/C=C(\C)c1ccc(Cl)cc1
inactive: [1] 4.4% | [2] -18.6% | [3] -1.6% | [4] 3.8% | [5] -10.1% | [6] 14.7%

C/C=C/c1cc(C)cc(C)c1OC(C)CC (stereo unspecified)
inactive: [1] -2.45% | [2] -9.75% | [3] 11.4% | [4] -34.5% | [5] -17.9% | [6] 10.1%

CCOC(=O)C(=CN1CCCCCC1)C(=O)OCC
inactive: [1] 19.8% | [2] 13.2% | [3] 13.2% | [4] 6.1% | [5] -0.25% | [6] 32.5%

CCCC(=O)NC(C)(C)C
inactive: [1] 8.8% | [2] -5.3% | [3] -33.9% | [4] 2.9% | [5] 6.2% | [6] -21%

CN(C)N=Nc1ccc(C(=O)N/N=C/c2ccccc2[N+](=O)[O-])cc1
inactive: [1] -13.8% | [2] 1.2% | [3] -16.6% | [4] -18.2% | [5] -14.7% | [6] -40.8%

O=C(COc1ccccc1)OCCCl
inactive: [1] -7.8% | [2] -15.3% | [3] -15.4% | [4] -67.5% | [5] -25.8% | [6] -75.9%

NNc1nc2ccc([N+](=O)[O-])cc2s1
inactive: [1] 13.7% | [2] -8.55% | [3] -1% | [4] -22% | [5] -9.75% | [6] 22.2%

Cc1ccc(S(=O)(=O)N(c2c(F)cc(C#N)cc2F)S(=O)(=O)c2ccc(C)cc2)cc1
inactive: [1] 51.7% | [2] 6.35% | [3] 32.8% | [4] 30.1% | [5] 2.6% | [6] 31.6%
